Bim-Mcl-1 – human Bim-Mcl-1 interaction inhibition; Bead-based flow cytometry, Bim peptide-Mcl-1 binding; inhibition, % at 10 µM; 190,000 tested, 0.1% active; AID 1009; in the data active means inhibition above about 40%;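 further: 0% = no compound tracer wells and 100% = peptide blocker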
NCF1 inh – p47phox (human) inhibition | P14598 | p47phox/p22phox peptide binding, fluorescence polarization, 2 h | inhibition, % at 24.7 µM | 220,000 tested, 0.53% active | AID 1274;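 active means inhibition above about 30%, limit read from the data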;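 further: 0% = p47phox with labelled peptide and 100% = labelled peptide alone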
Mcl1 Noxa PPI – disrupts binding of human Mcl-1 to Noxa peptide; Q07820; TR-FRET Mcl-1/Noxa peptide binding, 2 h; inhibition, % at 21.7 µM; 220,000 tested, 1.5% active; AID 1022;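 active means compounds that cut the protein-peptide binding signal by more than 50% relative to plate controls in a single-dose test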;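 further: His-tagged Mcl-1 with rhodamine Noxa BH3 peptide and terbium anti-His antibody; 0% = Mcl-1 plus Noxa peptide wells and 100% = peptide-only wells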
14-3-3 Bad PPI – disrupts binding of bovine 14-3-3 zeta to phospho-Bad peptide. P63103. TR-FRET 14-3-3zeta/Dy647-pBad peptide displacement, 1 h. inhibition, % at 21.7 µM. 220,000 tested, 0.71% active;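 active means inhibition above about 70%, limit read from the data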;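 further: 0% = full 14-3-3 plus peptide FRET controls and 100% = background without 14-3-3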
Target sequence (P63103 whole entry, looked up): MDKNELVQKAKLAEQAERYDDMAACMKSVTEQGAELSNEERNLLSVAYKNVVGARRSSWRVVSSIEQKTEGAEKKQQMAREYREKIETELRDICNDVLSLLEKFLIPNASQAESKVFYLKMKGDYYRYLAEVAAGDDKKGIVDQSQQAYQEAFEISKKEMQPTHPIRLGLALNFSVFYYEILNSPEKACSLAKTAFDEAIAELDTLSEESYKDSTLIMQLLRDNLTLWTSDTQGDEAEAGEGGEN
Mcl1 Bid PPI – disrupts binding of human Mcl-1 to Bid peptide; TR-FRET Mcl-1/Bid-Dy647 peptide binding, 1536-well; inhibition, % at 21.7 µM; 220,000 tested, 0.97% active; AID 1021;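 active means compounds that cut the binding signal by more than half at the single screening dose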;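 further: His-tagged Mcl-1 with europium anti-His antibody binding Bid BH3 peptide; 0% = Mcl-1 plus peptide wells and 100% = peptide-only wells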
m-calpain inh – blocks pig calpain II enzyme activity | purified calpain II, fluorogenic peptide substrate, 30 min | inhibition, % at 16 µM | 220,000 tested, 0.37% active | AID 1236;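 active means inhibition above about 50%, limit read from the data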
* hit, by the source's call; . = no result shown; [ ] = another dose, or the depositor's remark. Only some compounds are listed: those with a hit (about 3.4% of all), similar ones and a draw of the others.

SMILES	Bim-Mcl-1	NCF1 inh	Mcl1 Noxa PPI	14-3-3 Bad PPI	Mcl1 Bid PPI	m-calpain inh
COc1ccc(CNc2ncnc3c2[nH]c2cc(OC)c(OC)cc23)cc1	.	-60.7	52.3*	-6.2	-16.9	-16.7
Cc1cc(C)cc(Oc2nc(-c3ccccc3)cc(C)c2S(C)(=O)=O)c1	-1.0	-3.2	-3.2	69.5	-18.9	50.3*
Cc1cn(-c2ccccc2)c(C)c1/C=N\Nc1nc(N2CCOCC2)nc(N2CCOCC2)n1	1.0	-17.4	-1.3	-12.3	-49.7	-46.5
COc1ccc(/C=C/C(=O)c2ccc(OC)cc2OC)cc1	-5.0	0.6	-11.8	-0.4	-4.4	-13.3
Cc1cc(C(=O)NCCCN(C)C)c2ccccc2n1	52.0*	2.8	0.7	-3.4	1.9	26.4
O=C(CCn1c(=O)c2ccccc2n(Cc2cccnc2)c1=O)NCc1ccc2c(c1)OCO2	0.0	-17.2	9.4	-6.0	-4.9	-30.2
Cc1c(NC(=O)c2ccc(S(=O)(=O)N3CCOCC3)cc2)c(=O)n(-c2ccccc2)n1C	.	-6.5	-36.7	0.1	-11.2	-8.6
NNc1cc([N+](=O)[O-])cc2c1C(=O)N(Cc1ccccc1)S2=O (stereo unspecified)	-5.0	-3.1	58.1*	0.8	-55.2	-29.4
COc1ccc(Br)cc1CNC(=O)Nc1cccs1	4.0	97.6*	0.7	-1.6	-21.2	-14.2
Nc1ccc(-c2nc3cc([N+](=O)[O-])ccc3o2)cc1	.	-4.9	79.7*	0.1	12.8	-2.0
Cc1cc(C)nc(/N=C(\N)N2CCc3ccccc32)n1	49.0*	5.1	9.0	-9.2	-30.6	-26.9
NC(=NC(=O)c1ccccc1)N1N=CCC1c1ccccc1 (stereo unspecified)	-1.0	-4.3	7.7	-7.6	-17.7	-16.6
Cc1cccc(NC(=O)CN2C(=O)N/C(=C/c3ccc(C)o3)C2=O)c1	6.0	-77.5	85.3*	-1.2	0.0	15.7
COc1ccccc1-c1c(C(F)(F)F)oc2cc(OCC(=O)Nc3ccccc3C(F)(F)F)ccc2c1=O	-6.0	-3.9	-11.2	-6.9	-18.6	-24.9
N#C/C(=C\c1ccc(N2CCCC2)c([N+](=O)[O-])c1)c1nc2ccccc2[nH]1	-2.0	7.5	35.9	19.2	68.2*	-161.7
O=c1c(Cl)c(N/N=C/c2ccc(Cl)cc2)cnn1-c1ccccc1	-1.0	4.5	73.7*	46.9	18.0	-46.8
COc1cc(S(=O)(=O)NCCCN2CCOCC2)ccc1-n1cnnn1	0.0	6.0	34.2	70.2*	25.2	19.6
O=C1C(=Cc2ccc(Br)o2)C(=O)c2ccccc21	2.0	-17.3	104.8*	88.8*[fluorescence artefact?]	76.0*	8.8
CCOC(=O)c1c(-c2ccc(-c3ccccc3)cc2)csc1NC(=O)C1C2CCC(O2)C1C(=O)O (stereo unspecified)	-6.0	-21.4	56.4*	9.9	24.8	-43.4
c1cncc(-c2nn3c(Cn4nnc5ccccc54)nnc3s2)c1	-6.0	-12.7	19.1	-5.5	1.0	-15.2
COCCNc1nc(-c2cc(C)c(C)cc2C)cs1	0.0	-7.6	-0.1	-16.8	-40.0	-1.9
CCn1c(C)cc(/C=C2/NC(=O)N(CC(=O)Nc3cccc(C)c3)C2=O)c1C	-4.0	58.6*	54.3*	37.5	85.4*	16.2
CC(C)(C)n1nnnc1CN(Cc1ccco1)Cc1cc2cc3c(cc2[nH]c1=O)OCO3	-3.0	1.7	34.6	-15.4	-10.7	-63.8
O=C(N/C(=C/c1cccnc1)C(=O)N1CCOCC1)c1ccccc1Br	-3.0	-2.6	5.0	1.6	-21.9	-2.5
O=C(CC1S/C(=N/N=C/c2c[nH]c3ccccc23)NC1=O)Nc1ccccc1 (stereo unspecified)	-3.0	6.2	61.5*	-8.4	56.0*	7.1
SMILES	Bim-Mcl-1	NCF1 inh	Mcl1 Noxa PPI	14-3-3 Bad PPI	Mcl1 Bid PPI	m-calpain inh
c1ccc(CCNc2ncnc3c2nnn3Cc2ccccc2)cc1	-1.0	-7.5	-9.7	0.3	-6.2	-14.3
O=[N+]([O-])c1cc(S(=O)(=O)N2CCCCC2)ccc1NCCCN1CCOCC1	0.0	3.5	53.6*	-1.8	-12.7	11.0
CSc1nc2ccc3nc(NC(=O)c4ccccc4)sc3c2s1	0.0	0.3	29.1	21.1	54.8*	-198.3
CC(C)Cn1c(N)c(C(=O)COC(=O)c2c(F)cccc2F)c(=O)n(C)c1=O	-1.0	3.3	-19.6	-3.5	-7.4	16.8
COC(=O)c1ccccc1NC(=O)CN1CCN(C23CC4CC(CC(C4)C2)C3)CC1	1.0	-16.7	8.1	-6.8	-46.6	-31.1
Cc1c(Cl)cccc1Nc1nc(N)nc(CN2CCc3ccccc3C2)n1	0.0	-9.4	20.4	2.7	-2.9	23.9

Source: PubChem BioAssay
